Results taken from PubChem BioAssay (NCATS).
Inconclusive results are not listed. Calls of active or inactive are those of the source. Calls come from the whole dose curve; as a rule, active = well fitted curve in the direction sought with a large enough effect; inconclusive = small, poorly fitted or top-dose-only effect, or another doubt; inactive = no such curve, though single readings can be large; an effect the other way counts as inactive or inconclusive.

Assays:
[1] = Quantitative High-Throughput drug screen in 47 multiple myeloma cell lines against the NCATS MIPE library collection: KHM11_PLB cell viability assay (AID 1918962); conditions: KHM11 myeloma cell viability, CellTiter-Glo ATP luminescence, 48 h; series mostly up to 45.8 µM; note: nearly all actives have a fitted effect of over 35% in size
Procedure, shortened: (§1)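 CellTiter-Glo luminescence (ATP) after 48 h compound exposure, 37C/5% CO2; 500 cells/well; MIPE 4.0 approved/investigational drugs pinned in; DMSO = 100%, media only = 0% viability.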

[2] = Quantitative High-Throughput drug screen in 47 multiple myeloma cell lines against the NCATS MIPE library collection: JIM3_ECACC cell viability assay (AID 1918963; note: nearly all actives have a fitted effect of over 35% in size); conditions: JIM3 myeloma viability, CellTiter-Glo ATP, 48 h; series mostly up to 45.8 µM
Procedure, shortened: as §1

[3] = Quantitative High-Throughput drug screen in 47 multiple myeloma cell lines against the NCATS MIPE library collection: INA6_PLB cell viability assay (AID 1918965; note: nearly all actives have a fitted effect of over 55% in size); conditions: INA6 myeloma viability, CellTiter-Glo ATP luminescence, 48 h; series mostly up to 45.8 µM
Procedure, shortened: (§2)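 Myeloma cells (500 per well) were exposed to MIPE 4.0 compounds by pin transfer and incubated 48 hours at 37C, 5% CO2. Viability was read as ATP by CellTiter-Glo luminescence, normalised to DMSO (100%) and media-only (0%) wells.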

[4] = Quantitative High-Throughput drug screen in 47 multiple myeloma cell lines against the NCATS MIPE library collection: Karpas25_ECACC cell viability assay (AID 1918968; note: nearly all actives have a fitted effect of over 35% in size); conditions: Karpas25 myeloma viability, CellTiter-Glo ATP, 48 h; series mostly up to 45.8 µM
Procedure, shortened: (§3)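 Myeloma cell lines, 500 cells per well, exposed to MIPE 4.0 library compounds for 48 h at 37C, 5% CO2. Viability from ATP by CellTiter-Glo luminescence; normalised to DMSO (100%) and media-only (0%) wells.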

[5] = Quantitative High-Throughput drug screen in 47 multiple myeloma cell lines against the NCATS MIPE library collection: KMS27_JCRB cell viability assay (AID 1918970); conditions: KMS27 myeloma cells, CellTiter-Glo ATP viability, 48 h; series mostly up to 45.8 µM; note: nearly all actives have a fitted effect of over 30% in size
Procedure, shortened: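 Each line is seeded at 500 cells per well and treated with library compounds for 48 hours under 37 °C, 5% CO2. CellTiter-Glo is then added for 5 min at room temperature before median relative luminescence is recorded.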

[6] = Quantitative High-Throughput drug screen in 47 multiple myeloma cell lines against the NCATS MIPE library collection: KMS12PE_JCRB cell viability assay (AID 1918972); conditions: KMS12PE myeloma viability, CellTiter-Glo ATP, 48 h; series mostly up to 45.8 µM; note: nearly all actives have a fitted effect of over 30% in size
Procedure, shortened: as §2

[7] = Quantitative High-Throughput drug screen in 47 multiple myeloma cell lines against the NCATS MIPE library collection: KMS26_JCRB cell viability assay (AID 1918975); conditions: KMS26 myeloma cells viability, CellTiter-Glo ATP, 48 h; series mostly up to 45.8 µM; note: nearly all actives have a fitted effect of over 45% in size
Procedure, shortened: (§4)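 Viability readout: CellTiter-Glo luminescence following 5 min room-temperature incubation with reagent. Prior exposure: 48 h, 37C, humidified 5% CO2, 500 cells per well.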

[8] = Quantitative High-Throughput drug screen in 47 multiple myeloma cell lines against the NCATS MIPE library collection: MMM1_PLB cell viability assay (AID 1918976); conditions: MMM1 myeloma cells viability, CellTiter-Glo, 48 h; series mostly up to 45.8 µM; note: nearly all actives have a fitted effect of over 35% in size
Procedure, shortened: (§5)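 Myeloma cells (500/well) treated with MIPE 4.0 compounds for 48 h at 37 °C, 5% CO2. Viability read as ATP via CellTiter-Glo luminescence after 5 min at RT; DMSO-only wells = 100%, media-only = 0% viability.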

[9] = Quantitative High-Throughput drug screen in 47 multiple myeloma cell lines against the NCATS MIPE library collection: OCIMY1_PLB cell viability assay (AID 1918979); conditions: OCI-MY1 myeloma viability, CellTiter-Glo ATP, 48 h; series mostly up to 45.8 µM; note: nearly all actives have a fitted effect of over 35% in size
Procedure, shortened: as §5

[10] = Quantitative High-Throughput drug screen in 47 multiple myeloma cell lines against the NCATS MIPE library collection: JIM1_ECACC cell viability assay (AID 1918964); conditions: JIM1 myeloma viability, CellTiter-Glo ATP luminescence, 48 h; series mostly up to 45.8 µM
Procedure, shortened: as §3

[11] = Quantitative High-Throughput drug screen in 47 multiple myeloma cell lines against the NCATS MIPE library collection: KMS12BM_JCRB cell viability assay (AID 1918971); conditions: KMS12BM myeloma viability, CellTiter-Glo ATP, 48 h; series mostly up to 45.8 µM; note: nearly all actives have a fitted effect of over 35% in size
Procedure, shortened: as §4

[12] = Quantitative High-Throughput drug screen in 47 multiple myeloma cell lines against the NCATS MIPE library collection: KMS20_JCRB cell viability assay (AID 1918973); conditions: CellTiter-Glo ATP, 48 h; series mostly up to 45.8 µM; note: nearly all actives have a fitted effect of over 45% in size
Procedure, shortened: as §3

[13] = Quantitative High-Throughput drug screen in 47 multiple myeloma cell lines against the NCATS MIPE library collection: MOLP8_DSMZ cell viability assay (AID 1918977); conditions: MOLP8 myeloma viability, CellTiter-Glo ATP luminescence, 48 h; series mostly up to 45.8 µM; note: nearly all actives have a fitted effect of over 45% in size
Procedure, shortened: as §5

[14] = Quantitative High-Throughput drug screen in 47 multiple myeloma cell lines against the NCATS MIPE library collection: NCIH929_DSMZ cell viability assay (AID 1918978); conditions: NCI-H929 myeloma viability, CellTiter-Glo ATP, 48 h; series mostly up to 45.8 µM; note: nearly all actives have a fitted effect of over 35% in size
Procedure, shortened: as §5

[15] = Quantitative High-Throughput drug screen in 47 multiple myeloma cell lines against the NCATS MIPE library collection: MM1R_ATCC cell viability assay (AID 1918981); conditions: MM1R multiple myeloma cells, CellTiter-Glo viability, 48 h; series mostly up to 45.8 µM; note: nearly all actives have a fitted effect of over 35% in size
Procedure, shortened: as §5

[16] = Quantitative High-Throughput drug screen in 47 multiple myeloma cell lines against the NCATS MIPE library collection: KMS21BM_JCRB cell viability assay (AID 1918974); conditions: ATP luminescence, 48 h; viability: at 45.8 µM (top of the series) unless noted
Procedure, shortened: as §3

[17] = Quantitative High-Throughput drug screen in 47 multiple myeloma cell lines against the NCATS MIPE library collection: MM1S_ATCC cell viability assay (AID 1918980); conditions: MM1S myeloma viability, CellTiter-Glo ATP luminescence, 48 h; series mostly up to 45.8 µM; note: nearly all actives have a fitted effect of over 45% in size
Procedure, shortened: as §5

[18] = Quantitative High-Throughput drug screen in 47 multiple myeloma cell lines against the NCATS MIPE library collection: H1112_PLB cell viability assay (AID 1918967; note: nearly all actives have a fitted effect of over 30% in size); conditions: H1112 myeloma cells viability, ATP luminescence, 48 h; series mostly up to 45.8 µM
Procedure, shortened: as §3

[19] = Quantitative High-Throughput drug screen in 47 multiple myeloma cell lines against the NCATS MIPE library collection: LP1_DSMZ cell viability assay (AID 1918982); conditions: LP1 myeloma viability, CellTiter-Glo ATP luminescence, 48 h; series mostly up to 45.8 µM; note: nearly all actives have a fitted effect of over 35% in size
Procedure, shortened: as §5

[20] = Quantitative High-Throughput drug screen in 47 multiple myeloma cell lines against the NCATS MIPE library collection: JJN3_DSMZ cell viability assay (AID 1918966; note: nearly all actives have a fitted effect of over 50% in size); conditions: JJN3 myeloma cells viability, CellTiter-Glo ATP, 48 h; series mostly up to 45.8 µM
Procedure, shortened: as §3

Measured: Potency
Potency is the fitted concentration of half-maximal effect.

CCN1CCN(Cc2ccc(-c3cc4c(N[C@H](C)c5ccccc5)ncnc4[nH]3)cc2)CC1
active: [1] 5900 nM | [2] 469 nM | [3] 418 nM | [4] 2090 nM | [5] 16.6 nM | [6] 46.9 nM | [7] 935 nM | [8] 18700 nM | [9] 3320 nM

COc1c(OCCCN2CCOCC2)ccc2c3n(c(=NC(=O)c4cnc(N)nc4)nc12)CCN3
active: [1] 575 nM | [10] 7.2 nM | [3] 6450 nM | [4] 57.5 nM | [5] 45.7 nM | [11] 5750 nM | [6] 72.4 nM | [12] 51.2 nM | [7] 407 nM | [8] 51.2 nM | [13] 28.8 nM | [14] 12.9 nM | [9] 20.4 nM | [15] 81.2 nM

Cc1ccc(C(=O)Nc2ccc(CN3CCN(C)CC3)c(C(F)(F)F)c2)cc1C#Cc1cnc2cccnn12
active: [1] 662 nM | [2] 1870 nM | [3] 332 nM | [4] 935 nM | [5] 2640 nM | [11] 2960 nM | [12] 833 nM | [16] 662 nM | [7] 6620 nM | [13] 833 nM | [9] 14800 nM | [17] 4690 nM | [15] 3320 nM

COC(=O)Nc1ccc(-c2nc(N3CCOCC3)c3cnn(C4CCN(Cc5cccnc5)CC4)c3n2)cc1
active: [1] 59 nM | [2] 1180 nM | [18] 26400 nM | [4] 118 nM | [11] 1050 nM | [12] 1 nM | [7] 2960 nM | [8] 83.3 nM | [13] 59 nM | [14] 74.3 nM | [9] 4690 nM | [17] 118 nM | [15] 1480 nM
inactive: [5] | [6]

c1cc(-c2cnn3cc(-c4ccc(OCCN5CCCCC5)cc4)cnc23)ccn1
inactive: [5] | [6]
active: [1] 1480 nM | [2] 3720 nM | [3] 1870 nM | [18] 2960 nM | [4] 2960 nM | [11] 16600 nM | [12] 2350 nM | [7] 16600 nM | [8] 16600 nM | [13] 10500 nM | [14] 2350 nM | [9] 26400 nM | [15] 18700 nM | [19] 13200 nM

COc1cc2c(Oc3ccc4[nH]c(C)cc4c3F)ncnc2cc1OCCCN1CCCC1
active: [1] 4690 nM | [2] 9350 nM | [20] 20900 nM | [18] 8330 nM | [4] 5900 nM | [11] 29600 nM | [6] 2640 nM | [12] 2960 nM | [7] 29600 nM | [8] 23500 nM | [14] 7430 nM | [9] 26400 nM | [17] 18700 nM | [15] 26400 nM

CNC(=O)c1ccc(-c2cnc3ncc(Cc4ccc5ncccc5c4)n3n2)cc1F
active: [20] 5900 nM
inactive: [1] | [2] | [7] | [14] | [9] | [17]

COc1ccc(F)c(F)c1C(=O)c1cnc(NC2CCN(S(C)(=O)=O)CC2)nc1N
active: [2] 1870 nM | [10] 1180 nM | [3] 1320 nM | [20] 1320 nM | [18] 1870 nM | [4] 1180 nM | [5] 1320 nM | [11] 1180 nM | [6] 1870 nM | [12] 2090 nM | [16] 296 nM | [7] 2640 nM | [13] 1320 nM | [14] 1870 nM | [9] 3720 nM | [17] 1660 nM | [15] 2090 nM | [19] 2960 nM

CC(O)C1C(=O)N2C(C(=O)O)=C(SC3CNC(C(=O)N(C)C)C3)C(C)C12 (stereo unspecified)
inactive: [1] | [2] | [3] | [5] | [11]

CCCn1c(=O)c2[nH]c(-c3cnn(Cc4cccc(C(F)(F)F)c4)c3)nc2n(CC)c1=O
inactive: [1] | [2] | [18] | [4] | [14] | [9]
active: [20] 5900 nM | [8] 13200 nM | [13] 5900 nM

CN(C)CCCN=c1c2ccccc2n(C)c2[nH]c(=O)n(C)c(=O)c12
active: [1] 5260 nM | [3] 3720 nM | [20] 16600 nM | [11] 4180 nM | [7] 26400 nM | [8] 16600 nM | [13] 6620 nM | [17] 3720 nM | [15] 18700 nM

CC(C)CC(=O)Nc1n[nH]c2c1CN(C(=O)C1CCN(C)CC1)C2(C)C
active: [1] 1180 nM | [2] 833 nM | [20] 2090 nM | [18] 3320 nM | [4] 1870 nM | [5] 1180 nM | [6] 2350 nM | [12] 1050 nM | [16] 29.6 nM | [7] 3320 nM | [8] 4690 nM | [13] 418 nM | [14] 743 nM | [9] 16600 nM | [17] 66.2 nM | [15] 662 nM | [19] 1870 nM
